The supplement of paper PMC6089552
Screen size: about 3,200 compounds; about 300 (9.4%) showed activity. The entries come from a sample that favours actives as a whole.

System: A673/TR/shEF
Test: cell viability (LOESS-normalised, relative to median of negative controls) (log2 ratio); higher = more viable cells (less compound effect), active = hit call of the paper (over 3 MAD below the median)
Conditions: treatment time: 72 h
Procedure, shortened: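 For three days, A673/TR/shEF Ewing sarcoma cells in 384-well plates (1,500 per well) were treated with library compounds at two or more concentrations or with DMSO controls, after doxycycline had been added or withheld 24 h beforehand to induce EWS-FLI1 shRNA knockdown. Viability was read by CellTiter-Glo luminescence on an Envision reader. The data were LOESS-corrected per plate, divided by the median of negative controls and log2-transformed.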

[1] = 0.25 µM, library screen: screen2, EWS-FLI1 expression: high (no doxycycline)
[2] = 0.25 µM, library screen: screen2, EWS-FLI1 expression: low (doxycycline-induced shRNA knockdown)
[3] = 2.5 µM, library screen: screen2, EWS-FLI1 expression: high (no doxycycline)
[4] = 2.5 µM, library screen: screen2, EWS-FLI1 expression: low (doxycycline-induced shRNA knockdown)
[5] = 0.25 µM, library screen: screen1, EWS-FLI1 expression: high (no doxycycline)
[6] = 0.25 µM, library screen: screen1, EWS-FLI1 expression: low (doxycycline-induced shRNA knockdown)
[7] = 2.5 µM, library screen: screen1, EWS-FLI1 expression: high (no doxycycline)
[8] = 2.5 µM, library screen: screen1, EWS-FLI1 expression: low (doxycycline-induced shRNA knockdown)
[9] = 0.103 µM, library screen: screen3, EWS-FLI1 expression: high (no doxycycline)
[10] = 0.103 µM, library screen: screen3, EWS-FLI1 expression: low (doxycycline-induced shRNA knockdown)
[11] = 0.308 µM, library screen: screen3, EWS-FLI1 expression: high (no doxycycline)
[12] = 0.308 µM, library screen: screen3, EWS-FLI1 expression: low (doxycycline-induced shRNA knockdown)
[13] = 0.926 µM, library screen: screen3, EWS-FLI1 expression: high (no doxycycline)
[14] = 0.926 µM, library screen: screen3, EWS-FLI1 expression: low (doxycycline-induced shRNA knockdown)
[15] = 2.8 µM, library screen: screen3, EWS-FLI1 expression: high (no doxycycline)
[16] = 2.8 µM, library screen: screen3, EWS-FLI1 expression: low (doxycycline-induced shRNA knockdown)
[17] = 8.3 µM, library screen: screen3, EWS-FLI1 expression: high (no doxycycline)
[18] = 8.3 µM, library screen: screen3, EWS-FLI1 expression: low (doxycycline-induced shRNA knockdown)
[19] = 25 µM, library screen: screen3, EWS-FLI1 expression: high (no doxycycline)
[20] = 25 µM, library screen: screen3, EWS-FLI1 expression: low (doxycycline-induced shRNA knockdown)

Measured: cell viability (log2)

CN1CCC[C@@H]1c1cccnc1
inactive: [1] 0.0881 | [2] 0.0848 | [3] 0.112 | [4] 0.123

C[C@H](C[C@@H](O)[C@@H]1OC1(C)C)[C@@H]1CC[C@]2(C)C3=CC[C@H]4C(C)(C)C(=O)CC[C@]4(C)[C@H]3CC[C@@]12C
inactive: [5] 0.0762 | [6] 0.064 | [7] 0.0491 | [8] 0.136

Nc1ncnc2c1ncn2[C@@H]1O[C@H](CO)[C@@H](O)[C@H]1O
active: [1] -0.195
inactive: [9] 0.0648 | [10] 0.118 | [5] 0.105 | [6] 0.0646 | [2] 0.0787 | [11] 0.108 | [12] 0.149 | [13] 0.0961 | [14] 0.106 | [7] 0.129 | [8] 0.198 | [3] 0.141 | [4] 0.177 | [15] 0.133 | [16] 0.0552 | [17] 0.0565 | [18] 0.0635 | [19] 0.137 | [20] 0.158

Nc1ncnc2c1ncn2[C@@H]1O[C@H](CO)[C@@H](O)[C@@H]1O
inactive: 0.025 µM, library screen: screen2, EWS-FLI1 expression: high (no doxycycline) 0.125 | 0.025 µM, library screen: screen2, EWS-FLI1 expression: low (doxycycline-induced shRNA knockdown) 0.0247 | [9] 0.0965 | [10] 0.0781 | [1] 0.146 | [2] 0.0437 | [11] 0.134 | [12] 0.0881 | [13] 0.113 | [14] 0.0711 | [3] 0.229 | [4] 0.0883 | [15] 0.122 | [16] 0.114 | [17] 0.0774 | [18] 0.127 | 25 µM, library screen: screen2, EWS-FLI1 expression: high (no doxycycline) 0.0602 | 25 µM, library screen: screen2, EWS-FLI1 expression: low (doxycycline-induced shRNA knockdown) 0.0701 | [19] 0.0148 | [20] 0.128

CNc1ncnc2c1ncn2[C@@H]1O[C@H](CO)[C@@H](O)[C@H]1O
inactive: [1] 0.104 | [2] 0.0674 | [3] 0.0505 | [4] 0.098

Nc1nccc2c1ncn2[C@@H]1O[C@H](CO)[C@@H](O)[C@H]1O
inactive: [1] 0.199 | [2] 0.0735 | [3] 0.0748 | [4] 0.125

Nc1ncnc2c1ncn2C1OC(C(=O)NC2CC2)C(O)C1O (stereo not given)
inactive: [1] 0.208 | [2] 0.0695 | [3] 0.136 | [4] 0.0888

Nc1ncnc2c1ncn2C1CCCC1
inactive: [1] 0.222 | [2] 0.00723 | [3] 0.162 | [4] 0.101

Nc1nc(F)nc2c1ncn2[C@@H]1O[C@H](CO)[C@@H](O)[C@@H]1O
inactive: [9] -0.0149 | [10] 0.0418 | [11] 0.0122 | [12] 0.0299 | [13] -0.0547 | [14] 0.0332 | [15] 0.0695 | [16] 0.0196 | [17] 0.023 | [18] 0.0649 | [19] 0.0762 | [20] 0.0699

Nc1ncnc2c1ncn2C1CCCO1 (stereo not given)
active: [1] -0.183 | [2] -0.136 | [3] -0.771 | [4] -0.568

Nc1ncnc2c1c(I)cn2[C@@H]1O[C@H](CO)[C@@H](O)[C@H]1O
inactive: 0.025 µM, library screen: screen1, EWS-FLI1 expression: high (no doxycycline) 0.145 | 0.025 µM, library screen: screen1, EWS-FLI1 expression: low (doxycycline-induced shRNA knockdown) -0.151 | [5] -0.0341 | [6] -0.172
active: [7] -1.08 | [8] -0.349 | 25 µM, library screen: screen1, EWS-FLI1 expression: high (no doxycycline) -2.42 | 25 µM, library screen: screen1, EWS-FLI1 expression: low (doxycycline-induced shRNA knockdown) -2.11

COc1ccc(C(C)C(=O)c2ccc(O)cc2O)cc1 (stereo not given)
inactive: [5] 0.0783 | [6] 0.0339 | [7] 0.16 | [8] 0.123

CCOc1ccc(C(=O)c2cc(O)c(OC)c(OC)c2O)cc1
inactive: [5] 0.0714 | [6] 0.0518 | [7] 0.162 | [8] 0.129

CC(=O)OC1CCC2(C)C3=C(CC[C@H]2C1(C)C)[C@@]1(C)CC[C@@H]([C@@H](C)CCC=C(C)C)[C@]1(C)CC3 (stereo not given in full)
inactive: [5] 0.058 | [6] -0.000522 | [7] 0.0338 | [8] -0.0772

CCN1C(=O)/C(=C\c2cn(CCC#N)nc2-c2ccc(F)cc2)SC1=S
inactive: [5] 0.0868 | [6] 0.118 | [7] 0.107 | [8] -0.0141

O=C(NCc1ccco1)/C(=C\c1ccco1)NC(=O)c1cccs1
inactive: [5] 0.0268 | [6] 0.0429 | [7] 0.0986 | [8] 0.0245

O[C@@H](c1cc(C(F)(F)F)nc2c(C(F)(F)F)cccc12)[C@H]1CCCCN1
inactive: [5] 0.149 | [6] 0.0284 | [7] 0.156 | [8] 0.0765

OCC1OC(O)C(O)C(O)C1O (stereo not given)
inactive: [9] 0.00138 | [10] 0.0347 | [11] 0.0849 | [12] 0.0509 | [13] 0.0635 | [14] 0.0529 | [15] 0.0615 | [16] 0.0566 | [17] 0.0472 | [18] -0.0279 | [19] 0.168 | [20] 0.04

C=C1c2cccc(O)c2C(O)=C2C(=O)[C@]3(O)C(O)=C(C(N)=O)C(=O)[C@@H](N(C)C)[C@@H]3[C@@H](O)[C@H]12
inactive: [9] -0.0411 | [10] 0.0402 | [6] 0.0695 | [11] -0.0282 | [12] 0.0462 | [13] -0.105 | [14] 0.0725 | [8] 0.152 | [15] -0.0751 | [16] 0.0891 | [17] -0.0644 | [18] 0.0589 | [19] -0.0984 | [20] 0.0914
active: [5] -0.16 | [7] -0.0967

C=C1c2c(Cl)ccc(O)c2C(O)=C2C(=O)[C@]3(O)C(O)=C(C(N)=O)C(=O)[C@@H](N(C)C)[C@@H]3[C@@H](O)[C@H]12.O=C(O)c1cc(S(=O)(=O)O)ccc1O
active: [5] -0.128 | [7] -0.126
inactive: [6] 0.0882 | [8] 0.0927

CN(C)c1ccc(O)c2c1C[C@H]1C[C@H]3[C@H](N(C)C)C(=O)C(C(N)=O)=C(O)[C@@]3(O)C(=O)C1=C2O
inactive: [6] -0.0588 | [1] 0.0664 | [2] 0.133 | [8] 0.0344 | [3] 0.00725 | [4] 0.0554
active: [5] -0.177 | [7] -0.0936

C[C@H]1c2cccc(O)c2C(O)=C2C(=O)[C@]3(O)C(O)=C(C(N)=O)C(=O)[C@@H](N(C)C)[C@@H]3[C@@H](O)[C@@H]21
inactive: [5] 0.0339 | [6] 0.251 | [1] 0.0723 | [2] 0.0745 | [7] 0.0598 | [8] 0.256 | [3] -0.00226 | [4] 0.0538
